“And” between values parts separate entries of the source, which are not always exact repeats. Equal entries are not always repeated. Inconclusive results are not listed. Some structures have more than one record in an assay (separate samples or runs), and their calls can disagree. The source made the active and inactive calls. Unless noted, calls come from the whole dose curve; as a rule, active = well fitted curve in the direction sought with a large enough effect in the repeat runs; inconclusive = weak or mixed curves; inactive = no such curve, though single readings can be large; an effect the other way counts as inactive or inconclusive.
Tests used:
[1] = qHTS assay for small molecule disruptors of the mitochondrial membrane potential (AID 720635); note: potency is the fitted concentration of half-maximal effect
Summary of the method: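 HepG2 cells (2,000/well) attached overnight at 37C, then took compound for 1 hr at 37C, 5% CO2. Mito-MPS dye was added for 30 min; fluorescence was read at 490/535 nm (monomers) and 540/590 nm (aggregates).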

[2] = qHTS assay for identifying genotoxic compounds that show differential cytotoxicity against isogenic chicken DT40 cell lines with known DNA damage response pathways - Rev3 mutant cell line (AID 743014); note: nearly all actives have a fitted effect of over 55% in size; note: potency is the fitted concentration of half-maximal effect
[3] = qHTS assay for identifying genotoxic compounds that show differential cytotoxicity against isogenic chicken DT40 cell lines with known DNA damage response pathways - Rad54/Ku70 mutant cell line (AID 743015); note: nearly all actives have a fitted effect of over 60% in size; note: potency is the fitted concentration of half-maximal effect
[4] = qHTS assay to identify small molecule antagonists of the thyroid receptor (TR) signaling pathway (AID 743065); note: potency is the fitted concentration of half-maximal effect; nearly all actives have a fitted effect of over 55% in size
Summary of the method: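 GH3.TRE-Luc rat pituitary cells carrying two TR response elements driving luciferase were plated for 4 h, given compound plus 1 nM T3 (final), and incubated 23.5 h at 37 C. ONE-Glo luminescence measured reporter inhibition; CellTiter-Fluor fluorescence tracked cytotoxicity.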

[5] = qHTS assay to identify small molecule antagonists of the estrogen receptor alpha (ER-alpha) signaling pathway - cell viability counter screen (AID 743074; calls by dose curve;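 note: HEK293 cells carrying ER-alpha-UAS-bla reporter stimulated with 17beta-estradiol; nearly all actives have a fitted effect of over 45% in size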; note: potency is the fitted concentration of half-maximal effect)
[6] = target: Estrogen receptor (Homo sapiens) (UniProt P03372); assay: qHTS assay to identify small molecule agonists of the estrogen receptor alpha (ER-alpha) signaling pathway (AID 743075; calls by dose curve)
Sequence of Estrogen receptor (Homo sapiens) (P03372 whole entry, looked up): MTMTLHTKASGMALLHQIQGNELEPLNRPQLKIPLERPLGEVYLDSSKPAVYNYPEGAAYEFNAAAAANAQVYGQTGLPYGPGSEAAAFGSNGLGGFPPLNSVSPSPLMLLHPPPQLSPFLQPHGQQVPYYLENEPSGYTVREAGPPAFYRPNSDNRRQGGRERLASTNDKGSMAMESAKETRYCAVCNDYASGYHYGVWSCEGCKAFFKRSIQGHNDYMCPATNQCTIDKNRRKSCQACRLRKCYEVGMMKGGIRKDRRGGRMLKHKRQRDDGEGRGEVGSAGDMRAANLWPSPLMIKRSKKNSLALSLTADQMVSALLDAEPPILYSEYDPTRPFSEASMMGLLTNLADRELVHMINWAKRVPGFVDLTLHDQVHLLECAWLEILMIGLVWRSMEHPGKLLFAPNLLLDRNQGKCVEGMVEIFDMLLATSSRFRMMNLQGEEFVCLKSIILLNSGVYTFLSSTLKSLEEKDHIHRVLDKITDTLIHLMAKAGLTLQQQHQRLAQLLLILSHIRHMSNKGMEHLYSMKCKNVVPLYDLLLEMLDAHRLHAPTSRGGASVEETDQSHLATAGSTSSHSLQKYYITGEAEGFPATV

[7] = qHTS assay to identify small molecule antagonists of the estrogen receptor alpha (ER-alpha) signaling pathway using the BG1 cell line - cell viability counter screen (AID 743081);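 note: compound given together with 17beta-estradiol as the ER stimulus; series mostly up to about 70 µM; nearly all actives have a fitted effect of over 45% in size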
[8] = qHTS assay to identify aromatase inhibitors - cell viability counter screen (AID 743084);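 note: cells stimulated with testosterone during compound exposure; nearly all actives have a fitted effect of over 55% in size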; note: potency is the fitted concentration of half-maximal effect
[9] = qHTS assay to identify small molecule that activate the aryl hydrocarbon receptor (AhR) signaling pathway - cell viability counter screen (AID 743086); note: nearly all actives have a fitted effect of over 45% in size; note: potency is the fitted concentration of half-maximal effect
Summary of the method: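 HepG2-AhR-luc (HG2L7.5c1) cells, 4000/well, were preincubated 5 h at 37C, exposed to compound in qHTS format for 24 hr at 37C, then given CellTiter-Fluor for 30 min; viability was read as fluorescence in the reporter wells.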

[10] = qHTS assay for small molecule activators of the heat shock response signaling pathway (AID 743210; active = well fitted activation curve with a large enough effect in the signal ratio in the repeat runs, with a control signal flat, not every such curve was filed as active; the % refers to the signal ratio; note: potency is the fitted concentration of half-maximal effect; for activation: series mostly up to about 63 µM)
Summary of the method: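 HSE-bla HeLa cells (beta-lactamase reporter under heat shock response elements) were exposed to compounds for 5 h at 37 C, then loaded with LiveBLAzer B/G FRET substrate for 2.5 h at room temperature before fluorescence reading.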

[11] = target: Peroxisome proliferator-activated receptor delta (Homo sapiens) (UniProt Q03181); assay: qHTS assay to identify small molecule antagonists of the peroxisome proliferator-activated receptor delta (PPARd) signaling pathway (AID 743215; active = well fitted inhibition curve with a large enough effect in the signal ratio in the repeat runs, not every such curve was filed as active; the % refers to the signal ratio;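 note: cells stimulated with agonist L165041 at 300 nM final during compound exposure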; note: potency is the fitted concentration of half-maximal effect)
Sequence of Peroxisome proliferator-activated receptor delta (Homo sapiens) (Q03181 whole entry, looked up): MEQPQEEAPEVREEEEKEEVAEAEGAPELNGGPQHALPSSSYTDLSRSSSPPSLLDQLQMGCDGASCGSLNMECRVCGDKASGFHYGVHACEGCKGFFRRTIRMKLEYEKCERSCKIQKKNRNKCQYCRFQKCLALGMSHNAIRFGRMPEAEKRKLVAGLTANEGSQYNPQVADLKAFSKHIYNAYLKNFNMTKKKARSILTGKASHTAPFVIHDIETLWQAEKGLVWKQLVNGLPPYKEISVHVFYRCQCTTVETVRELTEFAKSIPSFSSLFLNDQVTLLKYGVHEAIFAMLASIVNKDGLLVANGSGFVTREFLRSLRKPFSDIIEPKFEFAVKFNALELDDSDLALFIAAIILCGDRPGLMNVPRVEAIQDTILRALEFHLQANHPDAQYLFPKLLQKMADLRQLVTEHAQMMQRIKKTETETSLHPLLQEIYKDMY
Summary of the method: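 PPARd UAS-bla HEK293H cells were pre-incubated 5 h at 37 C, then given test compounds in DMSO plus agonist L165041 (300 nM final). After 17 h at 37 C, beta-lactamase FRET substrate was added; fluorescence read after 2 h at room temperature.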

[12] = qHTS assay to identify small molecule antagonists of the farnesoid-X-receptor (FXR) signaling pathway - cell viability counter screen (AID 743221; active = well fitted cell-killing curve with a large enough effect in the repeat runs, not every such curve was filed as active; note: nearly all actives have a fitted effect of over 50% in size; note: potency is the fitted concentration of half-maximal effect)
Summary of the method: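 In GeneBLAzer FXR-UAS-bla HEK 293T cells stimulated with 50 uM chenodeoxycholic acid (final), compounds acted for 16 h at 37 C. Viability was assessed afterwards by CellTiter-Glo luminescence.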

[13] = target: Nuclear receptor ROR-gamma (Homo sapiens) (UniProt P51449); assay: qHTS assay to identify small molecule antagonists of the retinoid-related orphan receptor gamma (ROR-gamma) signaling pathway (AID 1159521; note: nearly all actives have a fitted effect of over 50% in size; note: potency is the fitted concentration of half-maximal effect)
Summary of the method: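 CHO cells expressing RORγ under a TET-on promoter, luciferase under RORE control. Dox 1 uM final, 16 h; compounds added 2 h prior. Luminescence decrease measured.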

[14] = target: Androgen receptor (Homo sapiens) (UniProt P10275); assay: qHTS assay to identify small molecule antagonists of the androgen receptor (AR) signaling pathway using the MDA cell line in the presence of 0.5 nM R1881 (AID 1259243); note: nearly all actives have a fitted effect of over 50% in size; note: potency is the fitted concentration of half-maximal effect
Sequence of Androgen receptor (Homo sapiens) (P10275 whole entry, looked up): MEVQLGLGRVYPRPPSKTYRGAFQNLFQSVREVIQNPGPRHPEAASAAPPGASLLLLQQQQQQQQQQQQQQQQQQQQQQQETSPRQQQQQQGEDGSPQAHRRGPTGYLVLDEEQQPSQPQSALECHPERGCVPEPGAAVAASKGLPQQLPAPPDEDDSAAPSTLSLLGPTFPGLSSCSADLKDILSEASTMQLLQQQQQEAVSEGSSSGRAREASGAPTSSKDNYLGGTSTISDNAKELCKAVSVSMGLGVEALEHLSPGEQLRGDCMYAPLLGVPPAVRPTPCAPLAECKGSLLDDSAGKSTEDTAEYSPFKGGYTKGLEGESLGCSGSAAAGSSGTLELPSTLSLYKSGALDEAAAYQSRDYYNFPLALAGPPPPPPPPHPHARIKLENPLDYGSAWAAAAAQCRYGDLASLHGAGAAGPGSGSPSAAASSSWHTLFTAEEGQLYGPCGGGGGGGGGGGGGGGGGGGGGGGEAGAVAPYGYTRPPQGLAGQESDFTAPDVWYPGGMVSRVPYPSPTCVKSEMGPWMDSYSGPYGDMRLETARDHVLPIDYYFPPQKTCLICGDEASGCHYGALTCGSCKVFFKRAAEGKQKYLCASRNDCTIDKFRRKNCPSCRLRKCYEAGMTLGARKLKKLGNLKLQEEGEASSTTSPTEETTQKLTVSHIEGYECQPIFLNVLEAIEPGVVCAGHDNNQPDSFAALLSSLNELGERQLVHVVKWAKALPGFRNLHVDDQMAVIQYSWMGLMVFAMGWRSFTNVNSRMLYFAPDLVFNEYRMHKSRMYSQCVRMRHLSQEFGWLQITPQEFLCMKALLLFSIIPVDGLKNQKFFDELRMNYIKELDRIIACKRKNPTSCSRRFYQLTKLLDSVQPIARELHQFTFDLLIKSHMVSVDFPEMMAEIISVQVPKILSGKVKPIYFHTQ
Summary of the method: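 MDA-kb2 human breast carcinoma cells carrying an MMTV-luciferase reporter (AR- and GR-responsive) were plated, rested 5 hr at 37C, dosed with compounds, then stimulated with 0.5 nM R1881 (final) for 16 hr; luminescence was read after ONE-Glo.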

[15] = target: Estrogen receptor beta (Homo sapiens) (UniProt Q92731); assay: qHTS assay to identify small molecule antagonists of the estrogen receptor beta (ER-beta) signaling pathway (AID 1259378; active = well fitted inhibition curve with a large enough effect in the signal ratio in the repeat runs, not every such curve was filed as active; the % refers to the signal ratio; note: potency is the fitted concentration of half-maximal effect)
Sequence of Estrogen receptor beta (Homo sapiens) (Q92731 whole entry, looked up): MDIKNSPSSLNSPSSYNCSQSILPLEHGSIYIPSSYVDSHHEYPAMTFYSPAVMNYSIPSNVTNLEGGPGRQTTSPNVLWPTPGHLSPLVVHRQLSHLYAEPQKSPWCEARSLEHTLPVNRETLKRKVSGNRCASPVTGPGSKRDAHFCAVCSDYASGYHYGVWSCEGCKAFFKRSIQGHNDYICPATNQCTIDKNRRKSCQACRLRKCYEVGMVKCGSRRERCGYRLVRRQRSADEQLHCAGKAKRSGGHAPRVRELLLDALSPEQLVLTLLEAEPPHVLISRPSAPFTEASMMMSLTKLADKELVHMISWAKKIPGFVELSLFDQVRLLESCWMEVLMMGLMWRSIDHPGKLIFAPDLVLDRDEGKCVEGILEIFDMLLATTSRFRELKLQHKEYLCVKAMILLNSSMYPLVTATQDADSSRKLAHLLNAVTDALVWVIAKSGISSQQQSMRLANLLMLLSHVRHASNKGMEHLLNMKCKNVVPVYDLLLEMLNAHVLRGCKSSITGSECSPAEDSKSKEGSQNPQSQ
Summary of the method: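 ER-beta-UAS-bla HEK293T (GripTite) cells in 2% charcoal-stripped FBS medium were preincubated 6 hr at 37C, dosed with compound, then stimulated with 1 nM E2 (final) for 16 hr; beta-lactamase reporter read by B/G FRET fluorescence after 2 hr substrate loading.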

[16] = qHTS assay for identifying genotoxic compounds that show differential cytotoxicity against isogenic chicken DT40 cell lines with known DNA damage response pathways - wild type cell line (AID 743012); note: nearly all actives have a fitted effect of over 60% in size; note: potency is the fitted concentration of half-maximal effect
Summary of the method: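 Parental DNA repair-proficient DT40 cells, 300 per well, were pre-incubated ~0.5 h at 37 C/5% CO2, pin-dosed with compounds in DMSO, then incubated 40 h. Viability was read as CellTiter-Glo luminescence after 30 min at room temperature.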

[17] = qHTS assay to identify small molecule antagonists of the androgen receptor (AR) signaling pathway - cell viability counter screen (AID 743033; note: nearly all actives have a fitted effect of over 45% in size; note: potency is the fitted concentration of half-maximal effect)
[18] = qHTS assay to identify small molecule antagonists of the thyroid receptor (TR) signaling pathway - cell viability counter screen (AID 743064); note: nearly all actives have a fitted effect of over 50% in size; note: potency is the fitted concentration of half-maximal effect
Summary of the method: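 Compounds were tested on GH3.TRE-Luc cells in the presence of T3 at 1 nM final. Following 23.5 h at 37 °C, cell viability was quantified by CellTiter-Fluor.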

[19] = qHTS assay to identify small molecule agonists of the peroxisome proliferator-activated receptor delta (PPARd) signaling pathway - cell viability counter screen (AID 743211); note: nearly all actives have a fitted effect of over 55% in size; note: potency is the fitted concentration of half-maximal effect
Summary of the method: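 Luminescent ATP viability assay (CellTiter-Glo, 30 min RT) in UAS-bla HEK293H cells carrying the PPAR delta reporter construct, 3000 cells/well, after a 17 h compound treatment at 37 C.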

[20] = qHTS assay for small molecules that induce genotoxicity in human embryonic kidney cells expressing luciferase-tagged ATAD5 - cell viability (AID 651634; calls by dose curve; note: nearly all actives have a fitted effect of over 25% in size)
Summary of the method: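 HEK293T cells expressing luciferase-tagged ATAD5 were exposed to compound or DMSO for 15.5 hr at 37C, 5% CO2. Viability was then read as live-cell protease activity by CellTiter-Fluor fluorescence after 30 min at 37C.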

Measured: Potency

O=C1C(I)=CC(=C(c2cc(I)c(O)c(I)c2)c2ccccc2C(=O)O)C=C1I
inactive: [2] | [3] | [5] | [6] | [7] | [8] | [9] | [10] | [11] | [12]
active: [1] 8.41 µM and 4.22 µM | [4] 29.8 µM and 23.7 µM

ClC1=C(Cl)C(Cl)(Cl)C(Cl)=C1Cl
active: [10] 52.9 µM

CCN(CC)C(=O)Cl
inactive: [13] | [14] | [15]

Nc1ccc(Cl)cc1[N+](=O)[O-]
inactive: [10]

N#Cc1cc([N+](=O)[O-])ccc1N
inactive: [15]

CC1COC(Cn2cncn2)(c2ccc(Oc3ccc(Cl)cc3)cc2Cl)O1 (centres undefined)
inactive: [10]
active: [1] 61.1 µM | [16] 1.37 µM | [2] 686 nM | [3] 2.43 µM | [17] 21.9 µM | [18] 48.6 µM | [4] 12.2 µM | [19] 49 µM | [11] 49 µM | [15] 27.3 µM

ClC(Cl)=C(c1ccc(Cl)cc1)c1ccccc1Cl
active: [14] 9.69 µM | [15] 6.86 µM

Cc1cc(C(C)(C)c2ccc(O)c(C)c2)ccc1O
active: [1] 6.53 µM | [14] 4.62 µM
inactive: [16] | [2] | [18] | [5] | [7] | [10] | [12]

O=S(=O)(C(Cl)(Cl)Cl)C(Cl)(Cl)Cl
active: [14] 17.2 µM

CCOC(=O)C(O)(c1ccc(Cl)cc1)c1ccc(Cl)cc1
44.1 µM (active) and inactive: [12]
active: [1] 4.37 µM and 24.3 µM | [16] 6.18 µM and 19.3 µM | [2] 2.19 µM and 24.3 µM | [3] 3.9 µM and 17.2 µM | [17] 7.84 µM | [18] 6.18 µM | [4] 4.91 µM and 61.1 µM | [8] 6.18 µM | [19] 13.9 µM and 43.6 µM | [14] 13.8 µM and 21.7 µM | [15] 30.9 µM and 54.5 µM
61.8 µM (active) and inactive: [9]
inactive: [6] | [7] | [10]
24.8 µM (active) and inactive: [5]

Cc1ccc(N(SC(F)(Cl)Cl)S(=O)(=O)N(C)C)cc1
active: [1] 17.2 µM | [16] 0.122 µM | [2] 122 nM | [3] 0.137 µM | [17] 3.47 µM | [18] 2.73 µM | [4] 2.17 µM | [8] 34.4 µM | [9] 48.6 µM | [19] 19.5 µM | [12] 19.5 µM | [14] 15.4 µM | [15] 13.7 µM

CCCCC(CC)COC(=O)CCCCC(=O)OCC(CC)CCCC (centres undefined)
inactive: [11]

Cc1cc(C)c(C(=O)P(=O)(c2ccccc2)c2ccccc2)c(C)c1
active: [13] 61.1 µM | [14] 54.5 µM

ClC1=C(Cl)[C@]2(Cl)[C@@H]3[C@@H](Cl)[C@H]4O[C@H]4[C@@H]3C1(Cl)C2(Cl)Cl
active: [1] 27.3 µM | [16] 61.1 µM | [3] 61.1 µM | [4] 54.5 µM | [19] 54.9 µM
inactive: [20] | [17] | [5] | [6] | [7] | [8] | [9] | [11] | [12] | [15]

C=CC(=O)OCCCC
inactive: [11]

Cc1ccccc1N=O
inactive: [11]

Fc1c(F)c(F)c(Br)c(F)c1F
inactive: [11]

Nc1ccc(Cl)cc1Cl
inactive: [10]

Brc1ccc(Br)c(Br)c1
inactive: [10]

Cc1cccc([N+](=O)[O-])c1C
inactive: [11]

C=CC(=O)OCCCCCCCC(C)C
inactive: [15]

Clc1ccccc1-c1ccccc1Cl
inactive: [20] | [16] | [3] | [17] | [18] | [5] | [7] | [9] | [10] | [19] | [11] | [12]
active: [1] 19.6 µM

— PubChem BioAssay (Tox21)
